# Measured values from PubChem BioAssay AID504401 (The Scripps Research Institute Molecular Screening Center, 2011).
# Unmarked numbers belong to inactive results. The rule behind the calls is not given here.
# System: Phorbol Ester
# Experiment: CYP450 and receptor off-target profile – biochemical, Ricerca HitProfilingScreen, selectivity assay for GPR7 antagonist project, late-stage follow-up (AID 504401)
# Conditions: Ricerca radioligand binding and CYP450 panel, at 10 µM, hits give high values
smiles,measurement,value
COc1ccc(Oc2c(Cl)cnn(-c3cc(C)cc(C)c3)c2=O)cc1,inhibition,-15%
